# Measured values: PubChem BioAssay (EPA / NIEHS)
# Results filed as inconclusive are left out. Active and inactive are the calls of the source. The calls were made as follows: active = hit-call score of the fitted dose curve at least 0.9, where 1 is the maximum; inconclusive = response in the unintended direction; inactive = score below 0.9.
# Biological target: Protein deacetylase HDAC6 (Homo sapiens) (UniProt Q9UBN7)
# Test: NVS_ENZ_hHDAC6: NovaScreen (NVS) Enzymatic Assay for human Histone Deacetylase 6 (HDAC6) (AID 2283164)
# Outline: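 Concentration-response runs up to 50 uM followed a duplicate 25 uM single-point screen. Deacetylase activity of recombinant human HDAC6 read by fluorescence after 1 h, with mobility-shift separation of substrate and product; DMSO as baseline.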
# Sequence of Protein deacetylase HDAC6 (Homo sapiens) (Q9UBN7 whole entry, looked up): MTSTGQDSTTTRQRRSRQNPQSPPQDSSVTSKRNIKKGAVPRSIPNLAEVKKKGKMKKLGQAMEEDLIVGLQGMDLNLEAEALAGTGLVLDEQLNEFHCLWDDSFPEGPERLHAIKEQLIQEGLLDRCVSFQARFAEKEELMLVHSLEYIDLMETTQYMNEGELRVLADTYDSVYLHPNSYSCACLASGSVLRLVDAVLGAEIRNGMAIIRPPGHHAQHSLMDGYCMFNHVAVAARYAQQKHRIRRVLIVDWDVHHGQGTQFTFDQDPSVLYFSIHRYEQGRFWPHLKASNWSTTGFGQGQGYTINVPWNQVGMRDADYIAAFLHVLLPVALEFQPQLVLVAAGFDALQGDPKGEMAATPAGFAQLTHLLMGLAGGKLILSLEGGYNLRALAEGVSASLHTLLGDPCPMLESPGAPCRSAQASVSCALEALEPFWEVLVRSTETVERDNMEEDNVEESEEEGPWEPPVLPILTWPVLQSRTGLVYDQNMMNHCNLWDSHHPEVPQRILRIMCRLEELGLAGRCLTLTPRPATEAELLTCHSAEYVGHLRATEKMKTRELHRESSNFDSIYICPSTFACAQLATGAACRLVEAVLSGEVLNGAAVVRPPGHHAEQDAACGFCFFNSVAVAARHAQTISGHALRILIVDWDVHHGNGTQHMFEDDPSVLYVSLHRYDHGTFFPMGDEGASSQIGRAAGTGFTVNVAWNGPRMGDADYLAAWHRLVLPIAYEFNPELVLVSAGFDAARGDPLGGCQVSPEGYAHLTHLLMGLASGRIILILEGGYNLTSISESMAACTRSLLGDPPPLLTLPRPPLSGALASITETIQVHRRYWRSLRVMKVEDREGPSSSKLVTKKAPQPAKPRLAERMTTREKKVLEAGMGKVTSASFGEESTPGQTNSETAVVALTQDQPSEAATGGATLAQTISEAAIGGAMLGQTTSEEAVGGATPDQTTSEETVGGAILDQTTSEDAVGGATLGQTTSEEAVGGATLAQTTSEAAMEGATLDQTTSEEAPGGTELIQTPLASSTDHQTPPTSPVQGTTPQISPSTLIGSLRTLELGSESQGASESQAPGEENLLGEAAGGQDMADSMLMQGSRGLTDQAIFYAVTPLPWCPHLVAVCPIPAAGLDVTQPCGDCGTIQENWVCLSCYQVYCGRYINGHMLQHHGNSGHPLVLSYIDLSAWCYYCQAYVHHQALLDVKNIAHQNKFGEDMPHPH
row,Structure (SMILES),outcome
1,O=S(=O)(O)C(F)(F)C(F)(F)C(F)(F)C(F)(F)C(F)(F)C(F)(F)F,inactive
2,CC1=C2C[C@H]3[C@@H](CC=C4C[C@@H](O)CC[C@@]43C)[C@@H]2CC[C@]12O[C@@H]1C[C@H](C)CN[C@H]1[C@H]2C,inactive
3,CCOCCOC(C)=O,inactive
4,c1cc2ccc3cccc4ccc(c1)c2c34,inactive

# Biological target: Glycogen synthase kinase-3 beta (Homo sapiens) (UniProt P49841)
# Test: NVS_ENZ_hGSK3b: NovaScreen (NVS) Enzymatic Assay for human Glycogen Synthase Kinase-3 beta (GSK3b) (AID 2283165)
# Outline: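 Recombinant enzyme with specific fluorescent substrate, 1 h, product separated by electrophoretic mobility shift. Primary duplicate screen at 25 uM; actives (e.g. 30% inhibition) followed in singleton concentration-response to 50 uM. Signal loss fitted versus DMSO.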
# Sequence of Glycogen synthase kinase-3 beta (Homo sapiens) (P49841 whole entry, looked up): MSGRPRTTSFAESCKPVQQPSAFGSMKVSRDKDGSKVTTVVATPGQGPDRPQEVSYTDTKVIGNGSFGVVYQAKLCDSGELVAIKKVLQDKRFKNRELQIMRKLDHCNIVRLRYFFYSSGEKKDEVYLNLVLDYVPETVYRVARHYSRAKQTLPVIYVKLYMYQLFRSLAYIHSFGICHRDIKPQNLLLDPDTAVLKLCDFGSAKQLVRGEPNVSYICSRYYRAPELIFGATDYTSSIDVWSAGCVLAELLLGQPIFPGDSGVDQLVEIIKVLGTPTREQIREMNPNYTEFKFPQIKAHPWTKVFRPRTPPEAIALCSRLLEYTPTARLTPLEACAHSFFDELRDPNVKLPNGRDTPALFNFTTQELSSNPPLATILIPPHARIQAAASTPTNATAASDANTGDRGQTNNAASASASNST
row,Structure (SMILES),outcome
1,Clc1ccc(Cl)cc1,inactive
2,CC1=C2C[C@H]3[C@@H](CC=C4C[C@@H](O)CC[C@@]43C)[C@@H]2CC[C@]12O[C@@H]1C[C@H](C)CN[C@H]1[C@H]2C,inactive
3,O=C(O)C(F)(F)C(F)(F)C(F)(F)C(F)(F)C(F)(F)C(F)(F)C(F)(F)C(F)(F)F,inactive
4,COc1ccc(O)c(C(C)(C)C)c1,inactive
5,CC(C)C(=O)OCC(C)(C)C(OC(=O)C(C)C)C(C)C (configuration not stated),inactive
6,O=C(NC(=O)c1cc(F)c(F)cc1Cl)Nc1cc(F)ccc1N1CCC(C(=O)O)CC1,inactive
7,Cc1ccccc1[N+](=O)[O-],inactive
8,CCCN(CCC)N=O,inactive
9,Cc1ccc(O)c(C)c1,inactive
10,Cc1cc(O)ccc1Cl,inactive
11,Cc1ccccc1O,inactive
12,C1CC2OC2CC1C1CO1 (configuration not stated),inactive
13,C=CC(N)=O,inactive
